Results reported in PubChem BioAssay AID1508600 (Functional Genomics Laboratory (NCATS/FGL), 2020).
In all, about 53,000 sequences went through this assay and about 3,700 (7%) were called active.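 How the source made its calls: active means gene knockdowns whose robust z-score for IL-1 alpha signal is at least 2 or at most -2, so actives lie on both sides; inactive means the rest.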 The entries come from a sample that favours actives as a whole.

Experiment: Components of the Cytosolic LPS Sensing Pathway: Gene Identification via Genome-wide siRNA Screen;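 further: robust z of the log signal after scaling to non-targeting control siRNA wells of the plate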
Details: RAW264.7 macrophages, IL-1a HTRF, actives lie on both sides, screened at 100 nM (by protocol), cells primed 5 h with Pam3CSK4 first
Procedure, shortened: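 Three distinct siRNAs per gene were tested singly at 100 nM in RAW264.7 macrophages. Following Pam3CSK4 priming and 24 hour LipidA transfection, IL-1a secretion was read by HTRF.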

z-score, active:
GAAAUAGAGAUGCCUCUCUTT against Olfr1161 2.52
GGGCGACUUUAGCUUUUAUTT against Pced1b 2.51
GGAUUUGUCAAUGCAAUAATT against Olfr1012 -2.68
GGCUGCACAAAGAUGUUCATT against Yy1 2.46
GAUAUGUGUACACUUCUGCTT against Vmn1r218 -2.08
CCUACCAUAGCAACACUAUTT against Kcna2 3.14
GCACUUACUCAUUAAUCACTT against Rnf20 -2.56
GGACAACCUUUACUUCUCUTT against Rhox9 -2.78
GGAGAAAAGGGUGCUGAAGTT against Ybx3 2.85
GGACUCUCAGAAGAAUGAUTT against Hmmr 2.98
GGAAGAAAGAGAGGUGUGATT against Nxf2 -2.26
GGGUCUUCAGUAUUAACACTT against Yae1d1 2.62
CGGAACAUGGAGUUUAAGCTT against Slfnl1 2.3
GCCACUAUCUGGAUAAGGATT against Ftl1 -3.54
GGUCACAUCGUCCUUACAGTT against Rps6ka4 -2.05
GGGAAUACGGAACCUUCUUTT against Olfr683 2.04
GGAAAUCUACGAUUUCUAATT against Cyria 2.55
GCUUCACUCUCUUCUUUGCTT against Olfr1463 -3.05
GGUGCUGCUAUUCCUGCACTT against Gpam -2.03
CACGACCUAGGUGUGACCATT against Arrdc2 -2.31
GACAUACCAGCCGUAUAACTT against Erh -2.39
GGCACUCAGAAAUAUUCAGTT against Nap1l3 3.84

z-score, inactive:
GCAAUUGAGAUCUAUACAGTT against Napa -0.0109
GGGAAAAUAUCUCAUAUCATT against Colec10 -0.944
GGAGAUCAACAGGAUUUUGTT against Gna15 -1.35
GGUGUGAGUGUCGGAAUCUTT against Islr2 0.138
GGGAAGAACUUCAAGCUUGTT against Ptk2b 0.668
CCUCAAGGAACUGAAUGCCTT against Olfr1320 0.0261
CCGACCCAAUUAAUGAUCATT against Tlcd2 -1.12
GGGACACUUUCACUUGUUCTT against Rmnd5a 0.159
GGUAAAAAGUACAAGUGGGTT against Slc17a5 -0.909
GGAUGCUCUCUUAAAUGGATT against Gbp6 0.327
GGCAAAGAUUCCAAAAGAGTT against Bsdc1 -1.59
GGCCAUUUUGGAUCAUACATT against Actl6a -1.06
GCACAAUUUUAUAACUCGGTT against Lrrc49 0.457
CCUCAAACUCGGUUUGAUUTT against Acp6 -0.773
GGAUACCUAGUUCUUAGUUTT against Mageb18 0.151
UCCUUGCUGUCCUAACCAUTT against Gpr119 1.64
GGCCAAGAGAAUCUAAAGATT against Strn4 -0.338
GGAGGAAGAACUGUCUUUGTT against Wasf1 0.221
CGAUGCUAGAGAUUAAUCATT against Rdh10 -0.0597
GCACAACCAUAAUUCCAAATT against Olfr828 -0.343
GGGUUCAUAUGUUUUGGAUTT against C130050O18Rik 1.38
GCUCAUCGUGUUCGCUAUATT against Tuft1 -0.235
CGUAGCACUUCUUCUCUUATT against Dync1li2 0.484
GGAAGAAGCCUUUUGAGUGTT against Peg3 1.39
GGAUAUUCAAAUGGGUGCCTT against Bcl7b 0.538
GGGACAGAUACAGUUCAUGTT against Zan -0.114
GGUACAGUGUCAUCAUGAATT against Olfr460 -0.456
CCCAACAAAUACCACUACATT against Usp20 -1.39
GGGCCAAACCCAGAACUAUTT against Sema4g 1.5
GGACCUAAGGGAUCUAUUGTT against Col5a3 0.000962
GGAACAAAUUCUGGAGUUGTT against Zfp287 0.791
GCAAAUUUUAUCAACCGCATT against Mical3 -0.0618
CCGUGAAAAUCAGUAAUUATT against Cacybp -0.546
AAUUGAAGACUGUAAAUACTT against Sst 1.83
GGAUCACCUAACGUAAUGGTT against Phlda1 -1.31
GGGCAAAUAGUCAAUGACCTT against Ces1e 0.661
GGCUACAACCAAAUCUUCATT against Papln 0.873
GGUUGAUCCAAAAGAUUACTT against Rp2 0.557
CGAUCCAUGUUGUAAGCGCTT against Adam39 0.347
GGAGAAGAAACGGAAAUGATT against Jagn1 -1.98
GGCCUUCCUCUUCUGCUUATT against Csf3r 0.157
GGACAAUUCCAGUCAAUAATT against Ccdc115 -1.01
GGUGAUAAAGUCAUUCCACTT against Adh1 0.759
GAUAAUUUGCACAUCCUCUTT against Nrn1l -0.999
ACAAAGAAGCGAUUUCUAUTT against Wtip 1.32
CGUUCAUAUAGAGAACUGUTT against Naip1 0.699
CGGUUAGAUGAGCUUGAGATT against Smad2 -0.725
GCCCAUGUUUUUUUUUCUGTT against Olfr648 0.776
GGUAAACAGAAUAGAAUCCTT against Lcmt1 0.622
GGCAUUAGGAUACAUAACATT against Rpgrip1l -0.743
GGUGAUUUCUAUCGAUUUUTT against Dhrs9 0.144
GGGAACUUUCCUCAAGUCUTT against Phactr3 0.107
UGAUGCUAAGACUGAACCATT against Olfr541 -1.14
GGUGUCAGCUUACCAUUCATT against Triap1 -0.329
GGCAAAGAUCUUAUGGAGATT against Csf3r 0.0079
GCAAAUGCACACUCUAGGATT against Ptprn2 -0.0741
GGCCAUAAAAUGGUAGUAUTT against Trim36 0.0952
GCUGAAAAUAUACCAUUCATT against Colec10 -0.798
CCUUACCACAUCCUUGUCGTT against Fcf1 -1.33
CCCAGGAAGCCUUUGAUCUTT against Gmnn 0.263
GGGAUUGUAUGAGUGCACATT against Coa4 0.657
CGGUAUGUUAUUUUGGUUGTT against Fam216a -0.236
CAGAAUUCAGAUAAUCUUGTT against Defb22 1.06
GCCCGAAAAAGAGAACUGATT against Wbp11 0.056
CGAGUCAAUCAACUUGUCUTT against Olfr54 -0.882
GGAAGUUGUAGGAGAAAACTT against Rnf214 -0.624
CCCAAAAGUUUUUACAGCUTT against Ttpa 0.0745
GGUGCUUCCAGAAUCUUUATT against Epha5 0.517
GCUGCUGGAAACUAGACUGTT against Cyp2b13 -1.71
CCAUGGUACUAAUGUAAAUTT against Eef1e1 0.797
GGUCUUCUUCGUGUUCAUCTT against Olfr281 -0.0815
GCGAGUACUUACUCUUCGUTT against Rpl3 -0.355
CCAGAAGUUAGAACAGUUCTT against Rp9 1.49
GGAAGACCUAAACAACGGCTT against Dusp10 -1.55
GGCUUGUGAAUGGAAAUAATT against Hsp90aa1 -0.416
GGUACAUCUAUUUCUUGUUTT against Ncam2 -1.2
GGGCAAACUCUAGAGCUACTT against Pdgfrl -0.0578
GGCUAUCUGCUUAUGCUGGTT against Ptch2 -0.314
GGUGGACAACCAGUUCUACTT against Mapk10 1.27
CCAAAUUGCUUACAUGAUATT against Greb1 1.44
UACUAGCAGAUUAACCACCTT against H2bc4 -0.192
GGAUCAGUAGCAUUAACAATT against Tcf7l2 0.414
GCGGGCUUUGCUGAGAUUUTT against Zbtb48 0.604
GGGAAUAGUUUAUAUGGACTT against Ccl20 0.315
GGCACUGAAGGAGAACCUGTT against Rbbp8nl -0.336
GGUCAUAGCACCAUGUUCUTT against Gata5 0.831
